High-throughput results from PubChem BioAssay.
Abeta yeast res = A-beta toxicity reversal in yeast; yeast expressing A-beta42, growth rescue, OD600, 48 h; response scale: 0% DMSO, 100% iron-clioquinol control; Potency, µM (top dose mostly 46.1 µM), actives largely listed as activators; 410,000 tested, 0.063% active; further: nearly all actives have a fitted effect of over 55% in size
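Yeast A-beta toxicity model in growth medium with pinned compounds, 48 h at 30 C; growth read as absorbance at 600 nm. Normalized to FeCl3/clioquinol equimolar mix (positive) and DMSO (negative).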
FUS suppressor = FUS proteinopathy suppression in yeast | S. cerevisiae FUS-expressing, growth rescue, OD600, 24 h | Potency, µM (titrated, usually from 76.6 µM), most hits filed as activators | 390,000 tested, 0.24% active | AID 1347120; further: nearly all actives have a fitted effect of over 55% in size
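Absorbance at 600 nm, taken 24hr after compound addition, measured rescue of FUS-yeast growth at 30C. Induction used 2% galactose with seeding at OD 0.005. Controls: CP55940 from 92uM final, DMSO only.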
aSyn yeast inh = inhibitors of alpha-synuclein toxicity in yeast. Yeast expressing alpha-synuclein, growth rescue, BacTiter-Glo, 24 h. Potency, µM (series often up to 46.1 µM), most hits filed as activators. 370,000 tested, 0.14% active. AID 652106; further: nearly all actives have a fitted effect of over 65% in size
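Rescue of yeast growth: cells expressing toxic alpha-synuclein, induced in galactose at OD600 0.02, incubated with compound 24 h at 30 C. ATP luminescence quantified growth; inhibitors of toxicity appear as activators.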
TDP-43 yeast inh = TDP-43 toxicity inhibition in yeast; TDP-43 expressing yeast growth rescue, BacTiter-Glo, 24 h; Potency, µM (top dose mostly 46.1 µM), most hits filed as activators; 410,000 tested, 1.8% active; AID 652104; further: nearly all actives have a fitted effect of over 50% in size
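Galactose-induced TDP-43 yeast, OD600=0.02, compound pinned; 24 hr, 30 deg C; BacTiter-Glo luminescence for growth. Inhibitors of TDP-43 toxicity read as activators.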
Mito fusion yeast = inhibitors of mitochondrial division or activators of mitochondrial fusion | S. cerevisiae fusion-defective mutant growth rescue, CellTiterGlo 48 h | Potency, µM (top dose mostly 46.1 µM), usual class: activators | 320,000 tested, 0.23% active; further: nearly all actives have a fitted effect of over 45% in size
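Yeast fusion mutant, YPEG (non-fermentable carbon), compound, 48 h at 37C non-permissive; CellTiterGlo added, 10 min RT, luminescence read. Rescued growth = division inhibition.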
Hits are given with their value; 0 = inactive; ? = inconclusive; - = no result given; ! = a repeat was not active; [ ] = remark or other dose. The list is not random: actives were taken first. Their share in the collection is about 2.2%. The call rests on the fitted dose curve; in most records, active means well fitted curve in the direction sought with a large enough effect; inconclusive means small, poorly fitted or top-dose-only effect, or another doubt; inactive means no such curve, though single readings can be large; an effect the other way counts as inactive or inconclusive.

SMILES	Abeta yeast res	FUS suppressor	aSyn yeast inh	TDP-43 yeast inh	Mito fusion yeast
COc1ccccc1N1CCN(C(=O)c2cc(-c3ccc(F)cc3)on2)CC1	0	0	0	12.6µM!	0
O=C(Nc1cccc(Cl)c1)O[C@@H]1CC[C@@]23CCCN2C(=O)CCC[C@H]3C1	-	0	-	-	-
Cc1cc(OCc2cc(C(=O)N(C)C3CCOC3)no2)cc(C)c1Cl (stereo not drawn)	0	0	0	12.6µM	0
Cc1ccccc1Nc1cc(C(=O)NCCc2ccc(Cl)cc2)c2ccccc2n1	0	0	-	18µM	-
O=C(Nc1nc(-c2ccncc2)cs1)C1c2ccccc2Oc2ccccc21	0	?	0	0	11.2µM
Cc1cc(C2=CC(=O)C[C@H](c3ccc(F)cc3)C2)ccc1F	0	0	0	22.4µM	-
CC1=Nc2cc(C(=O)O)ccc2Sc2c(C)ccc(C)c21	0	0	0	25µM	0
COc1ccc(N2CCN(c3ncnc4onc(-c5ccc(F)cc5)c34)CC2)cc1	0	0	-	0[9.22 µM]	-
C[C@H](N)c1nnc(SCc2ccc(Cl)cc2Cl)o1	0	0	0	0	0
Cc1ccc(SCc2nc(N)nc(Nc3ccccc3C)n2)c(C)c1	?	0	0	?	0
CSc1ccccc1NC(=S)NCc1ccc(Cl)cc1	16µM	0	0	?	0
CC(C)(C)C1CCC(C(=O)OCC(=O)c2ccc[nH]2)CC1 (stereo not drawn)	0	0	0	17.8µM	0
Clc1ccccc1-c1nnc(-c2ccccc2CNc2ccc(Br)cc2)o1	?	0	-	0	-
O=C(N/N=C/c1ccncc1)c1ccccc1	0	0	0	0	0
O=C(CC1CC2CCC1C2)N1CCN(S(=O)(=O)c2ccccc2C(F)(F)F)CC1 (stereo not drawn)	0	?	0[1.84 µM]	22µM	0
O=C(N/N=C/c1cc(Cl)cc(Cl)c1O)c1ccncc1	0	0	0	?	0
CCC(Sc1nc2ccsc2c(=O)n1Cc1ccc(C(=O)O)cc1)C(=O)Nc1ccc(Cl)cc1 (stereo not drawn)	0	35µM	0	0	-
CC(Sc1nc2ccccc2s1)C(=O)Nc1nnc(C(C)C)s1 (stereo not drawn)	0	0	0	25.1µM	0
COc1ccc(Nc2nc(N)nc(CSc3nc4cc(OC)ccc4s3)n2)cc1	0	?	-	20µM	-
O=C(Nc1nnc(-c2ccco2)o1)c1ccc(Cl)s1	0	0	0	?	0
Cc1onc(-c2c(Cl)cccc2Cl)c1/C(N)=N/OC(=O)C(C)(C)C	0	0	0	0	0
Cc1cccc(C(=O)Nc2nnc(S(=O)(=O)N(C)Cc3ccc(Cl)cc3)s2)c1	0	0	-	0	-
CC(C)c1ccc(NC(c2nnc(-c3ccccc3)o2)c2ccc(F)cc2Cl)cc1 (stereo not drawn)	0	0	-	0	-
O=[N+]([O-])c1ccc(CNc2cccc(F)c2)s1	?	0	0	11µM	0
COC(=O)N1C(=O)[C@@](CC(C)C)(c2ccccc2)N1C(=O)OC	-	-	-	-	0
SMILES	Abeta yeast res	FUS suppressor	aSyn yeast inh	TDP-43 yeast inh	Mito fusion yeast
COc1ccc(-c2nn(-c3ccccc3)cc2C(=O)N(C)CC(=O)Nc2cccc(F)c2)cc1	0	?	0	?	?
Brc1ccc(OCc2nnnn2-c2ccccc2)cc1	0	0	0	22µM	0
COc1ccc(OC)c(NC(=O)Cn2cnc3onc(-c4ccc(Cl)cc4)c3c2=O)c1	0	0	-	0	-
Cc1ccnc2nc(C(=O)OCCOc3ccccc3)nn12	0	0	0	0	0
CCn1c(/C=C2/C(=O)N(C)c3ccccc32)nc2ccccc2c1=O	0	0	0	14.1µM	0
O=C(Nc1nnc(-c2ccccc2)o1)c1cc(Cl)sc1Cl	?	0	3.16µM	0	?
CCOc1ccc(-c2nnc3ccc(SC(C)C)nn23)cc1	0	0	0	16µM	0
Cc1ccc(CNC(=O)CSc2ncccn2)cc1	0	0	0	0	0
Cc1ccc(NC(=O)c2cnn3c2NC(=C2CC2)C=C3C(F)F)cc1C	-	-	0	-	-
Cc1ccc(-n2ncc(C(=O)NCCCN3CCN(C)CC3)c2C2CCN(C(=O)OC(C)(C)C)CC2)c(C)c1	0	0	-	0	-
Cc1ccc(Cc2cnc(N3C(=N)SC(C)C3=O)s2)cc1 (stereo not drawn)	0	0	0	?	0
CCOc1ccc(N/C=C/C(=O)c2ccc(OC)c(OC)c2)cc1	0	0	?	16µM	0
O=C(O)CCC(=O)c1ccc(C2CCCCCC2)cc1	0	0	0	18µM	-
O=C(O)C1C2C=CC(C2)C1C(=O)NCc1ccc(Cl)c(Cl)c1 (stereo not drawn)	0	0	0	20µM	0
COc1cccc(N2CCN(C(=O)CCn3nnc4ccccc43)CC2)c1	-	0	-	-	-
CCCNc1ncnc2c1c(-c1ccccc1)cn2-c1ccccc1	0	?	-	22µM	-
Cc1ccc(CNC(=O)c2cc(-c3ccccc3C)nn2CC2CC(c3cccnc3)=NO2)cc1 (stereo not drawn)	0	0	0	?	-
O=C(CC1CC2CCC1C2)N1CCN(S(=O)(=O)c2ccccc2[N+](=O)[O-])CC1 (stereo not drawn)	0	0	0	0	0
C#CCOC(=O)c1cc(Cl)c(=O)n(Cc2ccc(Cl)cc2Cl)c1	0	0	0	20µM	?
COc1ccc(-c2nc(CNC(=O)Nc3ccccc3)c(C)o2)c(OC)c1	0	0	-	0	-
COC(=O)c1cc(NC(=O)CN(c2ccccc2)S(=O)(=O)N(C)C)ccc1Cl	0	0	-	0	-
O=C(CSc1cccc[n+]1[O-])N1CCCCCC1	0	0	0	0	0
Nn1cnc2c(c1=O)C1(CCCCC1)Cc1ccccc1-2	0	-	0	10µM	0
O=C(CSc1ccnc(=O)[nH]1)NCc1ccc(F)cc1	0	0	-	3.2µM	-
CCCOc1ccc(N/C=C/C(=O)c2ccc(OC)c(OC)c2)cc1	0	0	0	0	0
SMILES	Abeta yeast res	FUS suppressor	aSyn yeast inh	TDP-43 yeast inh	Mito fusion yeast
Cc1ccc(N(CC(=O)NCCSc2ccccc2)S(=O)(=O)c2ccc(F)cc2)cc1	0	?	-	0	-
CCCCN1C(=O)C(NC(=O)c2ccc(C(C)(C)C)cc2)(C(F)(F)F)C(C(=O)OC)=C1C (stereo not drawn)	0	?	-	?	-
COc1ccc(CCNC(=O)CS(=O)(=O)Cc2nc(-c3cccc(Cl)c3)oc2C)cc1OC	0	0	-	0	-
c1coc(CN(Cc2ccco2)c2ncnc3c2oc2ccccc23)c1	0	?	0	20µM	0
O=C(OCn1nnc2ccccc2c1=O)c1ccc2ncsc2c1	0	0	?	11µM	0
Cc1ccc(OCc2nc(C#N)c(NCc3ccc4c(c3)OCO4)o2)cc1	0	0	0	11µM	8.9µM
COc1ccc(OC)c(NC(=O)c2nc(SCc3ccc(F)cc3)ncc2Cl)c1	0	0	-	0	-
CC(=O)N1CCc2c(sc3c2c(=O)n(-c2cccc(Cl)c2)c(=O)n3Cc2ccc(F)cc2Cl)C1	0	0	-	11µM	-
